# High-throughput results deposited in PubChem by National Center for Advancing Translational Sciences (NCATS).
# Sampled rows, rich in hits. Any-hit rate of the full collection: about 2.2%.
# GLP1R inv ag – acts as inverse agonist at human GLP-1 receptor; AID 624417; HEK293 GLP-1R CRE-luciferase, luminescence, 24 h; GLP-1R form is constitutively active; Potency, µM (doses to about 38.3 µM), most hits filed as inhibitors; actives 1.6% (n = 410,000); note: nearly all actives have a fitted effect of over 55% in size
# Target sequence (P43220 whole entry, looked up): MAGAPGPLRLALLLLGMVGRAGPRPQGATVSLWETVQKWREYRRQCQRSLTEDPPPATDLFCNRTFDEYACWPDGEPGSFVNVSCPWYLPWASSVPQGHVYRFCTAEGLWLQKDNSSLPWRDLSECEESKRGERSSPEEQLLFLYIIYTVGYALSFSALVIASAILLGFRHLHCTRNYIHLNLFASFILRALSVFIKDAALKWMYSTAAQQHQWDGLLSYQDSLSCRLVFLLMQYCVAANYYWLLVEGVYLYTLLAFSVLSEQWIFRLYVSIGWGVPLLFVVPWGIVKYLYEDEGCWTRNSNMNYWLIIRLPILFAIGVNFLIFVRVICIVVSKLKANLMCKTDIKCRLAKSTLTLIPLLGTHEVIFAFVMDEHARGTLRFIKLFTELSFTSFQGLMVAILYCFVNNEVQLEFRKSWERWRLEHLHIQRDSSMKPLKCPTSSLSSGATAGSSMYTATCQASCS
#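 Constitutively active GLP-1R drives a cAMP-responsive luciferase in stably transfected HEK293 cells; test compounds are added after overnight (12 h) attachment and left 24 hr, and signal loss in luminescence marks inhibition.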
# GLP1R ag – activates the human GLP-1 receptor; HEK293 GLP-1R CRE-luciferase, luminescence, 4-6 h; cells express a hypersensitive GLP-1R form; actives 0.007% (n = 380,000); Potency, µM (highest dose often 45.6 µM), usual class: activators; P43220
# HEK293 tox – cytotoxicity counter-screen for GLP-1 receptor inverse agonists; HEK293 cAMP-luciferase reporter cells, luminescence, 24 h; Potency, µM (highest dose often 38.3 µM), actives largely listed as inhibitors; actives 0.13% (n = 410,000); AID 624418;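 note: loss of luciferase light is scored as toxicity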
#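 A 23 nL compound transfer followed 12 hours of cell culture at 37 deg C; exposure then lasted 24 hr. Luciferase assay detection reagent was dispensed and plates read for luminescence after a 12 min room-temperature wait.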
# CCT modulator – changes cytosolic chaperonin activity | purified chaperonin ATPase assay, HTRF ADP detection, 30 min | activity change, % (test concentration not listed), hits read low | actives 0.3% (n = 360,000); in the data active = activity change below about -30%
#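 Enzyme 40 or 20 nM (batch-dependent) in Tris pH 7.4/KCl/MgCl2/DTT; cpd 76 uM single point; ATP 10 uM; 30 min 37 °C; Transcreener ADP HTRF detection, 30 min RT; ratio 665/615.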
# Mm-Cpn inhibitor – M. maripaludis TRiC chaperonin inhibition; purified Mm-Cpn ATPase, ADP Transcreener TR-FRET; Potency, µM (top dose mostly 76.9 µM), usual class: inhibitors; actives 0.031% (n = 330,000); AID 504842; note: nearly all actives have a fitted effect of over 80% in size
#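 ATP (10 uM final) was added to archaeal chaperonin (25 nM final) after 10 min exposure to test compound at 37°C; after 30 min further incubation, ADP was detected by competitive TR-FRET.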
# uPA generation – blocks generation of uPA at the cell surface | Potency, µM (highest dose often 38.3 µM), hits mostly inhibitors | cell surface uPA generation assay, qHTS | actives 0.31% (n = 330,000); active = well fitted inhibition curve with a large enough effect; inconclusive = small, poorly fitted or top-dose-only effect; inactive = no such curve, though single readings can be large or run the other way; tested in mouse RAW 264.7 cells; note: nearly all actives have a fitted effect of over 55% in size
# A number is an active result; . = inactive; ? = inconclusive; / = no result shown. Unless noted, calls come from the whole dose curve; as a rule, active = well fitted curve in the direction sought with a large enough effect; inconclusive = small, poorly fitted or top-dose-only effect, or another doubt; inactive = no such curve, though single readings can be large; an effect the other way counts as inactive or inconclusive.
SMILES,GLP1R inv ag,GLP1R ag,HEK293 tox,CCT modulator,Mm-Cpn inhibitor,uPA generation
Cc1ccc(C)c(NC(=O)c2cc3ccccn3n2)c1,.,.,.,.,.,.
COc1cccc(CNC(=O)CCC2CCCN(C(=O)CCC(F)(F)F)C2)c1 (centres undefined),.,.,.,.,.,.
COc1ccc(CN2CCN(CC3CC3)CC2CCO)c(C)c1C (centres undefined),.,.,.,.,.,.
O=C(CN(c1cccc(Br)c1)S(=O)(=O)c1ccccc1)N1CCc2ccccc2C1,10µM,/,.,/,/,/
CN(C)c1ccc(-c2[nH][nH]c(=O)c2NC(=O)c2ccccn2)cc1,.,.,.,-36,/,/
COc1ccc2[nH]c3c(c2c1)CCN1C(=O)C(CC(=O)NCC24CC5CC(CC(C5)C2)C4)C[C@H](C(=O)N(C(C)C)C(C)C)[C@@]31C (some centres undefined),10µM,.,.,.,.,?
COc1cc(NC(=O)Cn2nnnc2-c2ccccc2F)cc(OC)c1OC,.,/,.,/,/,/
CCOC(=O)c1cc(-c2ccc(F)cc2)n(CCC(=O)Nc2nc3ccc(OC)cc3s2)c1C,.,/,.,/,/,/
CCCc1cc(=O)oc2c3c(c4c(c12)OC(C)(C)C=C4)OC(C)C(C)C3O (centres undefined),?,.,.,.,.,1.41µM
CC(C)c1ccc(-c2nn(-c3ccccc3)cc2C2C(C#N)=C(N)OC3=C2C(=O)CC(C)(C)C3)cc1 (centres undefined),13µM,.,.,.,.,.
COc1cccc(CNC(=O)CN2C(=O)N(c3ccc(C)cc3C)S(=O)(=O)c3ccccc32)c1OC,.,.,.,/,/,/
COc1ccc(CN2C(=O)C(CC(=O)NCCCCc3ccccc3)CC(C(=O)N(C(C)C)C(C)C)=C2C)cc1 (centres undefined),11.2µM,.,.,.,/,/
C/C(=C\C(=O)c1ccc(Br)cc1)NNC(=O)c1ccc(O)cc1,4.5µM,.,?,.,.,.
O=C1OC(c2ccccc2)(c2ccccc2)c2ccccc21,7.9µM,.,.,.,/,.
Cc1ccc(-n2nnc(-c3nsc(NC(=O)c4ccccc4C)n3)c2C)cc1Cl,.,/,.,/,/,/
COc1ccc(Nc2sc(C(=O)c3ccc(Cl)cc3)c(N)c2C(=O)Nc2ccccc2OC)cc1,.,.,.,.,.,.
O=C(NCCc1ccc(Cl)cc1)C1CCCN(S(=O)(=O)N2CCCCCC2)C1 (centres undefined),5.6µM,.,.,.,.,.
Cn1nnnc1SCC1=C(C(=O)O)N2C(=O)[C@@H](NC(=O)[C@H](OC=O)c3ccccc3)[C@H]2SC1,/,.,/,/,/,/
COc1cc(OC)c(Nc2nc3ccccc3c3nncn23)cc1Cl,.,/,.,/,/,/
O=C(CSc1oc(-c2ccc(F)cc2)nc1S(=O)(=O)c1ccc(Cl)cc1)c1ccccc1,?,/,.,/,/,/
CCC(=O)N1CCc2cc(S(=O)(=O)CCC(=O)NCc3ccccc3OC)ccc21,.,.,.,-57,?,.
CCCCC1CCC(C(=O)NC2CCS(=O)(=O)C2)CC1 (centres undefined),.,.,.,-45.7,.,.
O=C(c1cc2c(s1)CCCC2)N1CCN(Cc2ccc3c(c2)OCO3)CC1,13µM,.,.,.,.,.
CCN(CC)c1ccc(NC(=O)C2CCCC2)cc1,.,.,.,.,?,.
CC1CCn2c(nc3cc(C(=O)NCc4ccc(OC(C)C)cc4)ccc32)C1 (centres undefined),.,/,.,/,/,/
SMILES,GLP1R inv ag,GLP1R ag,HEK293 tox,CCT modulator,Mm-Cpn inhibitor,uPA generation
COc1ccc(NC(=O)CSc2ncc3c(n2)-c2cc(Cl)ccc2N(Cc2ccccc2F)S3(=O)=O)cc1,.,/,.,/,/,/
CN(C)c1cc2c(cc1NC(=O)c1ccc(F)cc1)n(C)c(=O)n2C,.,/,.,/,/,/
Cc1cccc(OCc2nc(C#N)c(N3CC(C)CC(C)C3)o2)c1 (centres undefined),?,.,.,.,.,.
COc1ccc(OC)c(NC(=O)c2cc3n(n2)C(C(F)(F)F)CC(c2ccc4c(c2)OCO4)N3)c1 (centres undefined),.,.,.,.,.,/
CC[C@H](C)[C@H](NC(=O)[C@H](CO)NC(=O)[C@H](CC(N)=O)NC(=O)[C@H](CC(C)C)NC(=O)[C@H](Cc1ccc(O)cc1)NC(=O)[C@H](CCCCN)NC(=O)[C@H](CCCCN)NC(=O)[C@@H](NC(=O)[C@H](C)NC(=O)[C@H](CCSC)NC(=O)[C@H](CCC(N)=O)NC(=O)[C@H](CCCCN)NC(=O)[C@H](CCCNC(=N)N)NC(=O)[C@H](CC(C)C)NC(=O)[C@H](CCCNC(=N)N)NC(=O)[C@@H](NC(=O)[C@H](Cc1ccc(O)cc1)NC(=O)[C@H](CC(N)=O)NC(=O)[C@H](CC(=O)O)NC(=O)[C@@H](NC(=O)[C@H](Cc1ccccc1)NC(=O)[C@@H](NC(=O)[C@H](C)NC(=O)[C@H](CC(=O)O)NC(=O)[C@H](CO)NC(=O)[C@@H](N)Cc1c[nH]cn1)C(C)C)[C@@H](C)O)[C@@H](C)O)C(C)C)C(=O)N[C@@H](CC(C)C)C(=O)N[C@@H](CC(N)=O)C(=O)O,/,.,/,/,/,/
CCc1ccc(NS(=O)(=O)c2ccc3[nH]cc(C(=O)NCCCOC(C)C)c(=O)c3c2)cc1,.,/,.,/,/,/
CCOC(=O)C1Nc2c(F)cc(C)cc2C2c3ccccc3CC12 (centres undefined),10µM,.,.,.,/,?
COC(=O)c1sccc1NC(=O)c1ccc(C)cc1,.,.,.,.,.,.
CCCc1nc2ccccc2n1CCc1ccccc1,10µM,.,.,.,.,.
O=C(Nc1cccc2c(=O)cc(-c3nn[nH]n3)oc12)c1ccc(OCCCCc2ccccc2)cc1,/,.,/,/,/,/
CCOC(=O)C(=O)Nc1ccc(F)cc1,.,.,.,-83.8,.,.
COc1ccc(-n2c(C)cc(C(=O)Cn3c(NCCO)nc4ccccc43)c2C)cc1,10µM,.,.,.,.,.
Cc1cccc(Cn2c(C)c(CNC3CCCCC3)c(C(=O)O)c2C)c1,.,/,.,/,/,/
COC(=O)c1[nH]c2ccc(C)cc2c1NC(=O)CN1CCCC(C)(C)C1,2.2µM,.,.,.,.,.
O=C(Nc1ccccc1C(=O)NC(Cc1ccc(O)cc1)C(=O)O)c1ccccc1 (centres undefined),.,.,.,-36.2,.,.
O=C(Nc1cccc(Cl)c1)c1ccc2nc(Cc3ccccc3)oc2c1,10µM,/,?,/,/,/
Cc1ccc(CNC(=O)CCc2nnc3n(C)c(=O)c4sccc4n23)cc1,.,.,.,/,/,/
CC1(C(=O)O)CCC2(C)CCC3(C)C(=CC(=O)[C@@H]4C5(C)CC[C@H](O[C@H]6O[C@H](C(=O)O)C(O)C(O)[C@H]6O[C@@H]6O[C@H](C(=O)O)C(O)C(O)C6O)C(C)(C)[C@@H]5CCC43C)[C@@H]2C1 (some centres undefined),/,.,/,/,/,/
Cc1ccc(NC(=O)c2sc3nc(C)nc(N4CCN(c5ccccn5)CC4)c3c2C)c(C)c1,11.2µM,.,.,.,.,.
COc1ccccc1/C(C)=N/NC(=S)NCc1ccccc1,2.51µM,.,5.01µM,.,.,.
CN(C(=O)CSc1nc2ccccc2n1Cc1cccc(C(F)(F)F)c1)c1ccccc1,10µM,/,.,/,/,/
Cc1ccccc1OCCSc1nc2ccc(NC(=O)c3ccccc3)cc2s1,2.8µM,/,.,/,/,/
COc1ccc(C(NC(=O)CC(C)C)c2c(O)ccc3ccccc23)cc1 (centres undefined),?,.,.,.,.,.
OCC1(Cc2cccc(Cl)c2)CCCN(Cc2ccc(F)c(F)c2)C1 (centres undefined),10µM,.,.,.,.,.
O=C(c1ccco1)N1CCN(C(=O)N2c3ccccc3Sc3ccccc32)CC1,?,.,3.16µM,.,.,?
CC(NC(=O)CSCc1ccc(Br)cc1)c1ccccc1 (centres undefined),7.1µM,.,.,.,.,.
CCOC(=O)[C@H](CCc1ccccc1)N[C@H]1CCCN2CCC[C@@H](C(=O)O)N2C1=O,/,.,/,/,/,/
C=C(C)CNC(=S)N/N=C1\CCCCc2ccccc21,?,.,4µM,.,.,.
O=[N+]([O-])c1ccc(/C=C/c2ccc3cccc(O)c3n2)cc1,.,.,.,.,.,?
CC(C)C[C@H](NC(=O)c1[nH]cnc1C(=O)N[C@@H](Cc1ccccc1)C(=O)OC(C)(C)C)C(=O)OC(C)(C)C,10µM,.,.,.,.,?
